Screening data from PubChem.
HEK293 tox = cytotoxic compounds in HEK 293 cells; HEK 293 viability, ATP luminescence (CellTiter-Glo), 48-72 h; Potency, µM (highest dose often 115 µM), actives largely listed as inhibitors; 94,000 tested, 6.6% active; AID 1345083; note: nearly all actives have a fitted effect of over 60% in size
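Pintool-delivered compounds were incubated with HEK 293 cells (250 cells/well) at 37 degree Celsius for 48 or 72 hr. ATP-dependent luminescence (CellTiter-Glo) then reported remaining viable cells.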
hNpr1 antagonist = human Npr1 receptor antagonism; P16066; HEK293 hNpr1 GloSensor cGMP, ANP-stimulated luminescence; 76,000 tested, 1.6% active; Potency, µM (top dose mostly 46.3 µM), usual class: inhibitors; calls by dose curve; note: nearly all actives have a fitted effect of over 60% in size
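Compound pre-incubated 30 min at room temperature on GloSensor-loaded HEK293 cells stably carrying hNpr1 and the pGS-40F cGMP biosensor. Stimulation uses hNppA at 0.1 nM final; luminescence is taken at baseline and 20 min post-agonist.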
FLuc inh-1 = Photinus pyralis luciferase inhibition. P08659. 76,000 tested, 2.5% active. purified P. pyralis luciferase, luminescence, biochemical. Potency, µM (top dose mostly 115 µM), hits mostly inhibitors; note: nearly all actives have a fitted effect of over 65% in size
Target sequence (P08659 whole entry, looked up): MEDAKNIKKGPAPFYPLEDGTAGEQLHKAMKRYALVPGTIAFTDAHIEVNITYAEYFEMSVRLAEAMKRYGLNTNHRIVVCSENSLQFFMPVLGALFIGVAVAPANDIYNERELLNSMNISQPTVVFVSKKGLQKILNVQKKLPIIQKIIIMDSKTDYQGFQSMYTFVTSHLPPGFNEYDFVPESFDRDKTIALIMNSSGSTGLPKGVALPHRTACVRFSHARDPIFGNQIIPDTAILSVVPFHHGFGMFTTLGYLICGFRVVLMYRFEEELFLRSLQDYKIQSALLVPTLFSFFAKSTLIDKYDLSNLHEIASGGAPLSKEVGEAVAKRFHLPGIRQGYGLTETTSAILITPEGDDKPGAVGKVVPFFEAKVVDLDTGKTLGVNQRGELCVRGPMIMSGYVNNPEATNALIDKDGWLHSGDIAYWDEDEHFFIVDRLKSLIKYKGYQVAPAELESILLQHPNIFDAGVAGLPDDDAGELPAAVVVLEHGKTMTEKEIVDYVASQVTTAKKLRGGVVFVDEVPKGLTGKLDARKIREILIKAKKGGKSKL
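Purified P. pyralis luciferase (10nM final) in 50mM Tris acetate pH 7.5, 10mM Mg acetate, 0.01% Tween-20, 0.05% BSA with 10uM D-luciferin and 10uM ATP. Compounds titrated qHTS. Luminescence imaged on CCD.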
NIH3T3 tox = NIH 3T3 cell cytotoxicity | 94,000 tested, 4.3% active | NIH 3T3 viability, CellTiter-Glo ATP luminescence, 48-72 h | AID 1345082 | Potency, µM (top dose mostly 96.7 µM), usual class: inhibitors; note: nearly all actives have a fitted effect of over 55% in size
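Mouse fibroblast NIH 3T3 cells, 400 per well, received compound via pintool and were incubated for 48 or 72 hr prior to CellTiter-Glo ATP luminescence measurement.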
FLuc SDR no ATP = stabilizes firefly luciferase without ATP | shares compounds with FLuc inh-1 | Purified FLuc-C-HiBiT, Nano-Glo HiBiT luminescence, no ATP | Potency, µM (top dose mostly 32.7 µM), actives largely listed as activators | 1,300 tested, 7.8% active | AID 1963318; note: nearly all actives have a fitted effect of over 55% in size
FLuc SDR ATP = binders stabilizing firefly luciferase, plus ATP. shares compounds with FLuc inh-1. purified FLuc-C-HiBiT + ATP, HiBiT complementation luminescence. Potency, µM (doses to about 32.7 µM), actives largely listed as activators. 1,300 tested, 8.7% active. AID 1963319;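 note: signal reports ligand binding via conformational change of the enzyme rather than luciferase catalysis; nearly all actives have a fitted effect of over 55% in size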
FLuc inh-2 = blocks firefly luciferase enzymatic activity; Potency, µM (highest dose often 32.7 µM), hits mostly inhibitors; shares compounds with FLuc inh-1; purified FLuc-C-HiBiT enzyme, luciferin luminescence; AID 1963320; 1,300 tested, 42% active; note: nearly all actives have a fitted effect of over 70% in size
Hits are given with their value; 0 = inactive; ? = inconclusive; - = not tested or not shown. Hits are enriched below; roughly 11% of the tested compounds scored in any of these assays. Unless noted, calls come from the whole dose curve; as a rule, active = well fitted curve in the direction sought with a large enough effect; inconclusive = small, poorly fitted or top-dose-only effect, or another doubt; inactive = no such curve, though single readings can be large; an effect the other way counts as inactive or inconclusive.

SMILES	HEK293 tox	hNpr1 antagonist	FLuc inh-1	NIH3T3 tox	FLuc SDR no ATP	FLuc SDR ATP	FLuc inh-2
CC(C)N1C[C@@H](C(=O)O)C[C@H](C(=O)Nc2ccc(F)cc2)C1	0	0	0	0	-	-	-
CC(C)(C)C1CCc2nc(NC(=O)c3cccc(Cl)c3)sc2C1 (stereo not drawn)	-	-	-	-	0	0	2.5µM
Fc1ccc(-n2ncc3c(N4CCCCC4)nc(NN4CCOCC4)nc32)cc1	-	-	-	-	0	0	0
Cc1cc(-c2cc3c(cn2)CN(Cc2nccn2C)CCN3)ccn1	-	-	-	-	0	0	?
CSc1ccc(/C=C/c2nc3ccccc3n2S(=O)(=O)c2cccc(Cl)c2)cc1	-	-	-	-	2µM	?	0.56µM
O=C1NC2(CCN(Cc3ccccc3C(F)(F)F)C2)Oc2ccccc21 (stereo not drawn)	0	0	0	0	-	-	-
CN1C[C@@H](NC(=O)CC(C)(C)CC(=O)O)C[C@H]1c1nc(-c2ccc3ccccc3c2)no1	0	0	?	0	-	-	-
O=C(NCC1CCCN(C(=O)N2CCCC2)C1)c1ccc(-c2ccccc2)cc1 (stereo not drawn)	?	0	7.9µM	?	0	0	?
O=C(CN1CCn2nnc(-c3nc(-c4ccccc4)no3)c2C1=O)Nc1ccc(Cl)cc1	?	0	0	0	-	-	-
CN1C(=O)c2cccn2CC1C(=O)N1CCCCC1 (stereo not drawn)	0	0	0	0	-	-	-
COc1ccc(C(=O)NC2CCCN(c3cc(-c4ccc(Cl)cc4)[nH]n3)C2)cc1OC (stereo not drawn)	35µM	0	4µM	?	0	0	6.2µM
COC(=O)c1ccc2c(c1)/C(=C/c1cc(Br)c(O)c(Br)c1)C(=O)N2	-	-	-	-	0	0	9.9µM
Cc1cnc(CC2CCN(C(=O)Nc3ccc4c(c3)OCCO4)C2)n1C1CC1 (stereo not drawn)	0	-	-	0	-	-	-
Fc1ccc(Nc2nc(-c3ccccc3)no2)cc1	?	?	3.2µM	?	0	0	6.2µM
COc1ccc(C(=O)N2CCC3(CC2)N=C(c2ccccc2)NO3)cc1OC	0	0	0	0	-	-	-
O=C1NCCCCCCN(C(=O)C2CCCC2)[C@H]2C[C@H](C(=O)N3CCN(c4ccccn4)CC3)C[C@@H]12	0	0	0	0	-	-	-
COc1ccc(-c2cc(N3CCCC(NC(=O)c4ccncc4)C3)n[nH]2)cc1 (stereo not drawn)	?	0	13µM	0	0	0	?
CC(=O)N1CCC(N[C@@H]2C[C@H](Cn3cc(-c4cccnc4)nn3)[C@@H](O)[C@H]2O)CC1	0	0	0	0	-	-	-
Cc1ccc(Nc2ncnc3c2nc2n3CCCC2)c(Br)c1	-	-	-	-	?	?	5µM
CCOC(=O)c1cccc(Nc2nc(-c3ccccc3)no2)c1	28µM	0	1.8µM	0	0	?	?
COc1ccc(NC(=O)C2CCc3nnc(CNC(C)=O)n32)cc1 (stereo not drawn)	0	-	-	0	-	-	-
Cc1ccccc1NC(=O)CCNc1c(-c2ccc(F)cc2)nc2cnccn12	0	0	0	0	-	-	-
COc1ccc(C(=O)NC2CCCN(c3cc(-c4ccc(F)cc4)[nH]n3)C2)cc1OC (stereo not drawn)	?	0	13µM	0	0	0	?
Cc1nc2ccc(-c3nc(C4CCOC4)no3)cc2s1 (stereo not drawn)	?	?	2µM	?	0	?	11µM
COc1ccc(CC(=O)N2CCCC(C(=O)N3CCC(c4nc5ccncc5[nH]4)C3)C2)cc1 (stereo not drawn)	0	-	-	0	-	-	-
CCN(CC)CCOc1ccc(-c2nc3cc(Cl)ccc3s2)cc1	-	-	-	-	0	0	?
Cc1ccc(NC2=N[C@H]3[C@@H](O)[C@H](O)C[C@H](C(=O)NCc4cccnc4)[C@H]3S2)cc1	0	0	?	0	-	-	-
